Compound activity from PubChem BioAssay.
USP10 inh: human USP10 deubiquitinase inhibition | AID 1645856 | inhibition, % at 20 µM | purified USP10, Ub-rhodamine fluorescence, 60 min | Q14694 | actives 1.1% (n = 47,000)
USP7 block: inhibitors of human USP7 deubiquitinase. actives 0.3% (n = 47,000). purified USP7, Ub-rhodamine cleavage fluorescence. inhibition, % at 20 µM
OTUD3 inh: inhibitors of human OTUD3 deubiquitinase; Q5T2D3; purified OTUD3, Ub-rhodamine fluorescence, 2 h; inhibition, % at 25 µM; actives 0.7% (n = 47,000)
USP8 inh: inhibitors of human USP8 deubiquitinase; inhibition, % at 20 µM; actives 4.2% (n = 47,000); purified USP8, Ub-rhodamine cleavage fluorescence, 30 min
UCHL1 inh: human UCHL1 deubiquitinase inhibition; P09936; purified UCHL1, Ub-rhodamine cleavage fluorescence; inhibition, % at 20 µM; actives 0.2% (n = 47,000)
Of the large screens only hits and unclear results are named; the others gave an inactive call. Compounds with a hit are over-represented: about 4.9% of the library has one in this group of screens. No stated cut-off is given here; in the data, active means inhibition above about 30%; inactive means the rest.

c1ccc2nc(-c3cn[nH]c3)cnc2c1	none
CCc1ccc(NC(=O)CSc2ncc(S(=O)(=O)c3ccccc3)c(=O)[nH]2)cc1	none
O=C(COC(=O)CCc1nc2ccccc2[nH]c1=O)Nc1ccc([N+](=O)[O-])cc1	USP8 inh 81
Cc1ccc(-c2n[nH]n3c2nc(=O)c2ccc(C(=O)NCc4ccco4)cc23)cc1	none
COc1ccc(N2C(=O)c3cc4ccccc4n3CC2(C)C(=O)NC2CCCC2)cc1 (stereo unspecified)	USP8 inh 31
Cc1cc(C)n(CC(=O)N2N=CCC2(O)C(F)(F)F)n1 (stereo unspecified)	USP8 inh 37
CN(C)c1nc2cc(C(=O)N3CCCC3)sc2n1-c1ccccc1	USP8 inh 57
COc1ccc(C(C)NC(=O)c2cnc(-c3ccccc3)nc2-c2ccncc2)cc1 (stereo unspecified)	none
Cc1cccc(C(C)C)c1NC(=O)Cn1c(COc2ccccc2)nc2ccccc21	none
CN(C)c1ccc(C(=O)Nc2ccc(S(=O)(=O)N3CCCC3)cc2)cc1	none
COc1ccc(NC(=O)Cn2c(=O)n(CC(=O)NCc3ccc(C)cc3)c(=O)c3sccc32)cc1OC	OTUD3 inh 32
O=C(Nc1cccc(Cl)c1)c1[nH]nc2c1COc1ccccc1-2	USP8 inh 75.0
CCc1nc(SCC(=O)Nc2cc(C)ccc2OC)c2oc3ccccc3c2n1	none
CS(=O)(=O)n1nc(NCc2ccc(F)cc2)nc1NCc1ccc(F)cc1	OTUD3 inh 33
CCN(Cc1ccc2c(c1)OCO2)C(=O)Cn1cnc2c(cnn2-c2ccccc2)c1=O	none
COc1ccc2cc3n(c2c1)CC(C)(C(=O)NC1CCCC1)N(Cc1ccc(C)cc1)C3=O (stereo unspecified)	none
COc1ccc(CCNc2nc3c(-c4ccccc4)nnn3c3ccccc23)cc1OC	USP8 inh 44
CN(C(=O)Cc1csc(-c2ccccc2)n1)C(c1ccccc1)c1ccccc1	none
CN1CCN(c2nc3c(c(=O)[nH]2)CCN(Cc2ccccc2F)CC3)CC1	none
Cc1ccc(NC(=O)C2CCN(C(=O)c3cc(-c4ccncc4)n[nH]3)CC2)cc1Cl	OTUD3 inh 39
COc1ccccc1OCc1nc(-c2c(-c3c(Cl)cccc3Cl)noc2C)cs1	none
O=C(Cn1cnc(-c2noc(-c3ccccc3)n2)c1)Nc1ccccc1	USP10 inh 42.0, USP8 inh 89.8
Cc1nc2ccccc2n1CC(O)Cn1c2ccccc2c2ccccc21 (stereo unspecified)	none
Nc1ccccc1SCc1noc(-c2cccs2)n1	none
O=C1CN(C(=O)COc2cccc3ccccc23)c2ccccc2N1	USP8 inh 84.2
COc1ccc(-c2nc(-c3cc4cc(OC)ccc4[nH]c3=O)no2)cc1	USP8 inh 35
Cc1nn(-c2ccc(F)cc2)c(C)c1S(=O)(=O)N1CCN(c2ccccn2)CC1	USP7 block 36
O=S(=O)(CCN1CCc2nc(-c3ccccn3)nc(N3CCOCC3)c2C1)c1ccccc1	none
CCOC(=O)N1CCN(S(=O)(=O)c2ccc(C(=O)Nc3ccc(S(N)(=O)=O)cc3)cc2)CC1	none
O=C(CNS(=O)(=O)c1ccc(F)cc1)N1CCCC(c2nnc3ccccn23)C1 (stereo unspecified)	USP8 inh 57
CCOc1ccc(CNC(=O)c2cn3c(n2)CCCC3)cc1	none
O=C(Cc1noc(-c2ccccc2)n1)Nc1ccccc1	none
Cc1ccc(NC(=O)Cn2cc(-c3nc(C)no3)ccc2=O)cc1	none
CC(C)=C/C=C\[C@H](C)[C@H]1CC[C@]2(C)C[C@H]3[C@H](C(=O)C[C@@]3(C)O)/C(C=O)=C\C[C@@H]12	none
O=C(NCc1ccc2c(c1)OCO2)c1[nH]nc2c1COc1ccccc1-2	USP8 inh 53.7 (no result: USP7 block)
CC(OC(=O)c1c2c(nc3ccccc13)CCCC2)C(=O)Nc1ccc(N(C)C)cc1 (stereo unspecified)	none
CN(C)c1ccc(CNc2nn3c(-c4cccnc4)cnc3s2)cc1	OTUD3 inh 40
O=C1CC(c2ccc(C(F)(F)F)cc2)c2c(nc(-c3ccccc3)[nH]c2=O)N1 (stereo unspecified)	USP8 inh 65
COc1ccc(OC)c(NC(=O)CS(=O)(=O)c2cn(CC(=O)N3CCC(C)CC3)c3ccccc23)c1	USP8 inh 32
CC1CCc2c(cnc3c(C(=O)NCCN4CCN(C)CC4)cnn23)C1 (stereo unspecified)	none
O=C(c1ccc(-c2csc(C3CC3)n2)cc1)N1CCC2(CC1)OCCO2	none
Cc1cc(Cl)c2c(c1)[C@]1(C(=O)N2)N2CCC[C@H]2[C@@H](C(=O)c2cc3ccccc3o2)[C@]12C(=O)Nc1ccccc12	USP8 inh 41.1
